± gives the standard deviation.
Tests used:
[1] = test system: MILI (PIWIL2) piRISC loaded with piRNA #1 (26 nt); assay: pre-steady-state target cleavage rate (min^-1); guide: piRNA #1 5'p-UGAGGUAGUAGGUUGUAUAGUAUCCA; higher = faster piRNA-guided slicing of the target; conditions: auxiliary factor: 500 nM mouse GTSF1;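 note: 1 nM active piRISC with 0.1 nM target library at 33 °C single turnover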
In short: (§1)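 Cleave-'n-Seq measured uncleaved targets by sequencing after a transcribed, DNA-blocked target RNA library […] was mixed with 1 nM active affinity-purified piRISC holding one synthetic guide, with or without 500 nM GTSF1 partner protein, at 33 °C in HEPES–potassium acetate buffer for 0–8 or 0–960 min. Counts were normalised to depth and to weakly complementary targets, three trials were pooled, and k3 was capped at 0.0001 min^-1. A burst-and-steady-state fit gave the pre-steady-state cleavage rate.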

[2] = test system: EfPiwi piRISC loaded with piRNA #1 (26 nt); assay: pre-steady-state target cleavage rate (min^-1); auxiliary factor: 500 nM Ephydatia muelleri Gtsf1; guide: piRNA #1 5'p-UGAGGUAGUAGGUUGUAUAGUAUCCA; MIWI and MILI are mouse PIWI proteins and EfPiwi is from a freshwater sponge; tags in brackets are library labels; higher = faster piRNA-guided slicing of the target
In short: as §1

Sequence	pre-steady-state target cleavage rate [1]	pre-steady-state target cleavage rate [2]
GGAGACCAUACUAUACAACCUACUUCGUCA	0.112 ± 0.029	0.00491 ± 0.0039
GGAGAGGAACUAUACAACCUACUACCUCA	0.167 ± 0.013	0.00746 ± 0.0049
GGAGUGGAUAUCUAUACAACCUACUACCUCA	0.0708 ± 0.0091	0.00883 ± 0.0052
GGAGAGAUACUAUACAACCUACUACCUCA	0.202 ± 0.017	0.121 ± 0.054
GGAGUGGAUAGUAUACAACCUACUUCCUCA	0.0138 ± 0.0048	0.00264 ± 0.0019
GGAGACCUAACUACUACAACCUACUACCUCA	0.107 ± 0.026	0.00946 ± 0.0059
GGAGACGAAACAAUACAACCUACUACCUCA	0.167 ± 0.026	0.00789 ± 0.0038
GGAGAGGAUACUAUACAACCUACUACCUAA	0.125 ± 0.011	0.0131 ± 0.0058
GGAGAGGAUACUAUACAACCUCCUACCUCA	0.0496 ± 0.0063	0.0065 ± 0.0026
GGAGUGGAUACAUAUACAACCUACUACCUCA	0.114 ± 0.011	0.0717 ± 0.027
GGAGUCGAAACUAUACAACCUACUACCUCA	0.18 ± 0.019	0.0604 ± 0.021
GGAGAGGAUACAAUACAAGCUACUACCUCA	0.178 ± 0.017	0.0036 ± 0.0019
GGAGACGAUACUAUACAACCUACUACACUCA	0.202 ± 0.03	0.00494 ± 0.0019
GGAGAGGAUACUAUACAACCUACUACGUGA	0.0154 ± 0.004	0.00416 ± 0.0019
GGAGUGGAUACUAUACAACCUACUUACCUCA	0.133 ± 0.011	0.00852 ± 0.0034
GGAGAGGAUACUAUACAACCAACUACGUCA	0.00609 ± 0.0018	0.00338 ± 0.0016
GGAGACCUUACUAUGACAACCUACUACCUCA	0.179 ± 0.018	0.00456 ± 0.0042
GGAGACCUAACUAUACAACCUACGACCUCA	0.129 ± 0.027	0.00261 ± 0.0025
GGAGAGGAUACUAUCAACCUACUACCUCA	0.154 ± 0.01	0.0088 ± 0.0053
GGAGACCUAUCUAUACAACCUACUACCUCU [g2:g20:cont:t1U]	0.0927 ± 0.011	0.993 ± 0.45

Sequence	pre-steady-state target cleavage rate [1]	pre-steady-state target cleavage rate [2]
GGAGACGAUACUUUACAACCUACUACCUCA	0.189 ± 0.013	0.00691 ± 0.0033
GGAGACCUAUCCUAUACAACCUACUACCUCA	0.106 ± 0.011	0.0903 ± 0.032
GGAGACCAAACUAUACAACCUAGUACCUCA	0.0169 ± 0.0096	0.00518 ± 0.0029
GGAGUGGAUUACUAUACAACCUACUACCUCA	0.154 ± 0.0078	0.00938 ± 0.0037
GGAGUGGAUACUAUACAUGGAUGAUGGAGA [g14:g26:cont:t1A]	< 0.0001	< 0.0001
GGAGACCUUACUAUACAACUUACUACCUCA	0.0242 ± 0.0054	0.00902 ± 0.0051
GGAGAGGAUACUAUACAAGGUACUACCUCA	0.0284 ± 0.0051	0.00404 ± 0.0023
GGAGACCAUACUAUACAACCUACUACGUGA	0.115 ± 0.024	0.0051 ± 0.0028
GGAGACCAUAGCUAUACAACCUACUACCUCA	0.121 ± 0.014	0.0108 ± 0.0051
GGAGUGGAUACUAUACAACACUACUACCUCA	0.00621 ± 0.0026	0.00629 ± 0.003
GGAGUGGAUACUAAUCAACCUACUACCUCA	0.144 ± 0.01	0.00495 ± 0.0038
GGAGACGAUACUAUACUACCUACUACCACA	0.209 ± 0.016	0.00202 ± 0.0018
GGAGAGGAUAGUAUACAACCUUCUACCUCA	0.00649 ± 0.004	0.00304 ± 0.0024
GGAGACCUUACUAAUACAACCUACUACCUCA	0.0928 ± 0.01	0.074 ± 0.027
GGAGAGGAUACUAUAGCAACCUACUACCUCA	0.129 ± 0.012	0.0429 ± 0.019
GGAGACGAUAGUAUACAUCCUACUACCUCA	0.232 ± 0.016	0.00323 ± 0.0026
GGAGAGGAUACUAUACAGCCUACUACCUCA	0.132 ± 0.013	0.105 ± 0.04
GGAGAGGAUACUAUACAACCUACUACCUUCA	0.178 ± 0.016	0.104 ± 0.039
GGAGAGGAUACUAUACAACCUAUACCUCA	0.00606 ± 0.0021	0.00469 ± 0.0024
GGAGACCUUACUAUACUACCUACUACCUCA	0.159 ± 0.014	0.00739 ± 0.0039

Sequence	pre-steady-state target cleavage rate [1]	pre-steady-state target cleavage rate [2]
GGAGUGGUUAGUAUACAACCUACUACCUCA	0.105 ± 0.011	0.00533 ± 0.0036
GGAGACGAUACUAUACAACCUACUACCUCU [g2:g24:cont:t1U]	0.24 ± 0.019	1.35 ± 0.49
GGAGACGAAACUAUACAACCUACUACGUCA	0.0713 ± 0.022	0.00245 ± 0.0024
GGAGACGAUACUAUAAAACCUACUACCUCA	0.184 ± 0.013	0.00426 ± 0.0022
GGAGACCUUACUAUACAACCUACUACCGUCA	0.132 ± 0.02	0.0112 ± 0.0047
GGAGAGGAUACUAUACAACCCACUACCUCA	0.0214 ± 0.0051	0.00601 ± 0.0024
GGAGACGAUACUAUACAACCUACUCCUCA	0.0114 ± 0.0032	0.0048 ± 0.0022
GGAGAGGAUACUAUACACCCUACUACCUCA	0.122 ± 0.015	0.0114 ± 0.0053
GGAGACGAGUACUAUACAACCUACUACCUCA	0.176 ± 0.014	0.0147 ± 0.0053
GGAGACCUAUGAUAUGUACCUACAUGGAGA [g8:g13:cont:t1A]	< 0.0001	< 0.0001
GGAGAGGAAACUAUACAACCUACUACCUGA	0.047 ± 0.014	0.0041 ± 0.0024
GGAGACGAUACUAUACAACCAACUACCACA	0.00835 ± 0.0032	0.00406 ± 0.003
GGAGUGGAUACUAUACAACCUAGUACCUCA	0.0508 ± 0.0096	0.00414 ± 0.0012
GGAGUCGAUAGUAUACAACCUACUACCUCA	0.154 ± 0.011	0.0054 ± 0.0038
GGAGUGGAUACCUAUACAACCUACUACCUCA	0.0993 ± 0.019	0.0485 ± 0.018
GGAGACCUAUCUAUACAACCUACUACUUCA	0.0866 ± 0.0097	0.0119 ± 0.0067
GGAGACCUUACUACUACAACCUACUACCUCA	0.107 ± 0.011	0.00852 ± 0.0036
GGAGUGGAUACUAUACAACCAACUACCACA	0.00424 ± 0.0025	0.00391 ± 0.0018
GGAGAGGAUACUAUUCAAGCUACUACCUCA	0.131 ± 0.014	0.00323 ± 0.002
GGAGACCAUACAAUACAUCCUACUACCUCA	0.209 ± 0.025	0.00484 ± 0.003
